Test results taken from PubChem BioAssay (Tox21).
Inconclusive results are not listed. Activity calls are given as the source filed them. The call rests on the fitted dose curve; in most records, active means well fitted activation curve with a large enough effect; inconclusive means small, poorly fitted or top-dose-only effect; inactive means flat fitted curve, though single readings scatter.

Assay: qHTS assay to identify small molecule phospholipidosis (PLD) inducers (AID 1259344)
Settings: HepG2 phospholipidosis, LipidTOX Red imaging, 24 h; series mostly up to 38.3 µM; PLD induction: at the top concentration
From the text: National Center for Advancing Translational Sciences [NCATS]
Drug-induced Phospholipidosis (PLD) caused by cationic amphiphilic drugs is characterized by the appearance of unicentric or multicentric-lamellar bodies when viewed under electron microscope. Electron microscopy is the gold standard method for PLD detection, however, this method is time-consuming and labor intensive, making it unsuitable for evaluating a large set of compounds. A cell-based phospholipidosis assay has been developed using the LipidTox reagent in HepG2 cells and miniaturized into a 1536-well plate format. Drug induced phospholipid accumulation is stained with the LipidTox dyes in red color which then is determined using an automated high content screening system.
HepG2 cells are dispensed at 900 cells/3 uL/well into Collagen I-coated 1536-well black-wall/clear-bottom assay plates (Greiner Bio-One, Monroe, NC) using the Multidrop Combi 8 channel dispenser (Thermo Fisher, Waltham, MA, USA). The assay plates are incubated at 37 C for 4 hours to allow the cell attachment. 3 uL of 1:500 LipidTOX Red dye is added using the dispenser, and then 23 nL compounds are added via a Wako Pintool station (Wako Automation, San Diego, CA). Amiodarone, a known PLD inducer, was used as a positive control and DMSO was used as a negative control. The assay plates were then incubated at 37 C for 24 hours.
For fixations, 4 uL of 8% paraformaldehyde fixative solution containing 10 ug/mL Hoechst 33342 in Dulbecco's phosphate-buffered saline (DPBS) is added using a Kalypsys washer/dispenser (Kalypsys, San Diego, CA, USA). After incubation at room temperature for 30 min, the assay plates are washed once with DPBS using a Kalypsys washer/dispenser. The assay plates are then sealed and stored at 4 C before imaging. The fluorescence intensities (595 nm excitation, 615 nm emission for LipidTOX; 352 nm excitation, 461 nm emission for Hoechst 33342) are measured using an ImageXpress Micro Widefield High Content Screening System (Molecular Devices, Sunnyvale, CA, USA) with a 20x Plan Fluor objective. Images are acquired for one site in each well and analyzed with the MetaXpress software (Molecular Devices) using the Transfluor module. Several algorithmic outputs, such as pit count per well, pit count per cell, pit integrated intensity per well, and pit integrated intensity per cell, are used for quantitative image analysis for PLD.
On the % scale 0 is the no-effect control and ±100 the full control effect; potency means the concentration at half of the fitted maximal effect.

SMILES	PLD induction	Potency
Cc1ccc(N(CC2=NCCN2)c2cccc(O)c2)cc1	1.26% (inactive)	
COc1ccc(-c2cc(=S)ss2)cc1	1.05% (inactive)	
Nc1ccn([C@H]2CS[C@@H](CO)O2)c(=O)n1		inactive
CC(=O)Oc1cccc(O)c1	-0.691% (inactive)	
CCN(CC)CCNC(=O)c1cc(Cl)c(N)cc1OC	-0.347% (inactive)	
O=C(O)CN1C(=O)c2cccc3cccc(c23)C1=O	-0.0909% (inactive)	
CC(C)(C)NCC(O)COc1cccc2c1C[C@H](O)[C@H](O)C2 (stereo not given in full)	-0.304% [at 15.5 µM] (inactive)	
COc1cc(NC(C)CCCN)c2ncccc2c1 (stereo not given)	0.811% [at 15.5 µM] (inactive)	
COc1ccc(-c2cc(C(F)F)nn2-c2ccc(S(N)(=O)=O)cc2)cc1F	-0.521% (inactive)	
Nc1cccc2c(N)cccc12	-4.72% [at 78.4 µM] (inactive)	
COc1cc(NCc2ccc3nc(N)nc(N)c3c2C)cc(OC)c1OC	5.72% (inactive)	
CC12CC3CC(C)(C1)CC(N)(C3)C2	4.54% (inactive)	
CC(=O)N[C@@H](Cc1ccc(O)cc1)C(=O)O	0.0492% (inactive)	
O=NN(CCCl)C(=O)NCCCl	0.347% (inactive)	
CC[C@@H](CO)NCCN[C@@H](CC)CO	-0.694% [at 15.5 µM] (inactive)	
CC(C(=O)O)c1ccc(C(=O)c2cccs2)cc1 (stereo not given)	1.24% [at 15.5 µM] (inactive)	
CNc1c2c(nn1C)CCCC2	-0.812% (inactive)	
O=C1[C@@H]2[C@H]3CC[C@H](C3)[C@@H]2C(=O)N1CCCCN1CCN(c2ncccn2)CC1	3.7% (inactive)	
COc1ccc(CCN(C)CCCN2CCc3cc(OC)c(OC)cc3CC2=O)cc1OC	0.479% (inactive)	
CCN(CC)C(=O)/C(C#N)=C/c1cc(O)c(O)c([N+](=O)[O-])c1	2.05% (inactive)	

SMILES	PLD induction	Potency
COc1ccc(/C=C/C(=O)c2ccc(OC)cc2OC)cc1	0.382% (inactive)	
COc1ccc2nc(S(=O)Cc3ncc(C)c(OC)c3C)[nH]c2c1 (stereo not given)	-0.875% (inactive)	
CN=C(N)NC(=O)Nc1c(C)cccc1C	0.181% (inactive)	
CC(C)(C(=O)c1cccnc1)c1cccnc1	-1.72% [at 15.5 µM] (inactive)	
N[C@@H](Cc1cc(I)c(O)c(I)c1)C(=O)O	10.4% (inactive)	
CCCc1nc2c(C)cc(-c3nc4ccccc4n3C)cc2n1Cc1ccc(-c2ccccc2C(=O)O)cc1	6.52% (inactive)	
CCOC(=O)c1c(N)sc2c1CCN(Cc1ccccc1)C2	-0.4% (inactive)	
CC(CCc1ccc(O)cc1)NCCc1ccc(O)c(O)c1 (stereo not given)	5.4% (inactive)	
c1ccc2sc(SSc3nc4ccccc4s3)nc2c1	-0.162% (inactive)	
CCCCCCCCCCCC(=O)OCC(O)CO (stereo not given)	0.686% (inactive)	
CCN(CC)CCOc1ccccc1C(=O)CCc1ccccc1	17.1% (inactive)	
Cc1cn([C@H]2C[C@H](F)[C@@H](CO)O2)c(=O)[nH]c1=O	-1.19% (inactive)	
CCN(CC)C(=O)N1CCN(C)CC1	0.208% [at 15.5 µM] (inactive)	
O[C@@H](CNC[C@H](O)[C@H]1CCc2cc(F)ccc2O1)[C@@H]1CCc2cc(F)ccc2O1		3550 nM (active)
CC[C@H]1OC(=O)[C@H](C)[C@@H](O[C@H]2C[C@@](C)(OC)[C@@H](O)[C@H](C)O2)[C@H](C)[C@@H](O[C@@H]2O[C@H](C)C[C@H](N(C)C)[C@H]2O)[C@](C)(O)C[C@@H](C)C(=O)[C@H](C)[C@@H](O)[C@]1(C)O		inactive
CC(O)Cn1cnc2c1c(=O)n(C)c(=O)n2C (stereo not given)	-1.14% [at 15.5 µM] (inactive)	
COc1cc(C(C)=O)ccc1OCCCN1CCC(c2noc3cc(F)ccc23)CC1		1000 nM (active)
CCOC(=O)c1ccc(NC(=O)CN2CCCCC2)cc1	2.97% (inactive)	
CO[C@@H]1[C@@H](OC)[C@H](C)[C@@](O)(CC(=O)O)O[C@H]1[C@H](C)[C@H]1O[C@@]2(CC[C@@](C)([C@H]3CC[C@@](C)([C@@H]4O[C@@H]([C@H]5O[C@](C)(O)[C@H](C)C[C@@H]5C)C[C@@H]4OC4C[C@H](OC)[C@@H](OC)[C@H](C)O4)O3)O2)C[C@H](O)[C@H]1C (stereo not given in full)	-3.53% (inactive)	
O=C(NC(Cc1cc(=O)[nH]c2ccccc12)C(=O)O)c1ccc(Cl)cc1 (stereo not given)	-0.238% (inactive)	
